An excerpt weighted towards active compounds, which were near 6.7% of everything screened.
Pf Dd2 growth: inhibitors of Plasmodium falciparum Dd2 growth | P. falciparum Dd2 growth, SYBR Green, 72 h; stronger effect = lower value | activity change, % at 10 µM | actives 2.3% (n = 94,000) | AID 1159554; in the data active = activity change below about -80%; inconclusive = no clear call, values can overlap the other calls
C diff growth: blocks growth of Clostridium difficile; Clostridium difficile clinical isolate growth, OD600, 24 h; stronger effect = lower value; growth activity, negative = inhibition, % at 16 µg/mL (by protocol); actives 0.25% (n = 86,000);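 active = mean growth activity at or below -80% and every replicate also at or below -80%; inconclusive = mean at or below -80% but some replicate above -80%; inactive = mean growth activity above -80%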;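 note: 0% = DMSO wells and -100% = levofloxacin 16 µg/mL wells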
T cruzi growth-1: inhibitors of T. cruzi proliferation | T. cruzi beta-gal in NIH3T3, GalScreen luminescence, 90 h | inhibition, % at 8.34 µM | actives 5.9% (n = 77,000);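 active = mean inhibition above about 93%, with at least 55% of replicates each passing it, limit read from the data, passing the limit was not always enough; inconclusive = only one of those two conditions holds; inactive = neither condition holds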
T cruzi growth-2: inhibitors of T. cruzi proliferation; actives 72% (n = 5,600); T. cruzi beta-gal in NIH3T3, GalScreen luminescence, 90 h; AID 651739; shares compounds with T cruzi growth-1; inhibition, % at 8.35 µM;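 active = mean replicate inhibition above about 95% and at least 55% of replicates individually reaching it, limit read from the data; inconclusive = only one of the two criteria is met; inactive = neither criterion is met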
T cruzi growth-3: blocks T. cruzi growth in NIH3T3 host cells; shares compounds with T cruzi growth-1; T. cruzi beta-gal in NIH3T3, GalScreen luminescence, 90 h; inhibition, % at 2.09 µM; actives 21% (n = 5,600); AID 651740;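 active = mean inhibition above about 95%, with at least 55% of replicates also reaching it, limit read from the data; inconclusive = meets just one of the two conditions; inactive = meets neither condition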;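 note: plate controls were neutral control median for no effect and positive control median for full effect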
NIH3T3 tox: kills mouse NIH/3T3 fibroblasts. shares compounds with T cruzi growth-1. NIH/3T3 viability, CellTiter-Glo ATP luminescence, 90 h. cytotoxicity (signal decrease), % at 8.35 µM. actives 14% (n = 5,600);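 active = mean signal decrease across replicates above about 35% based on untreated-well scatter, with enough replicates individually passing, limit read from the data; inconclusive = no rule stated though some were filed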;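 note: 0% = median of neutral control wells and 100% = median of positive control wells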
3T3 cytotox 2: kills mouse NIH/3T3 fibroblasts. shares compounds with T cruzi growth-1. NIH/3T3 viability, CellTiter-Glo ATP luminescence, 90 h. inhibition, % at 24.9 µM. actives 56% (n = 5,600);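 active = mean loss of cell viability signal at or above a set limit, and enough replicates individually reaching it; inconclusive = meets only the mean limit or only the replicate share; inactive = meets neither condition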;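 note: 0% = median of neutral control wells and 100% = median of positive control wells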
An asterisk follows results filed as active; u = inconclusive; x = no result given.

SMILES	Pf Dd2 growth	C diff growth	T cruzi growth-1	T cruzi growth-2	T cruzi growth-3	NIH3T3 tox	3T3 cytotox 2
C[C@H](CO)N1C[C@H](C)[C@H](CN(C)Cc2cccc(O)c2)OCc2cn(nn2)CCCC1=O	1	2	u	-13	4	-3	-6
CCCN(C)C[C@H]1Oc2cc(C#Cc3ccccn3)ccc2S(=O)(=O)N([C@@H](C)CO)C[C@H]1C	-57	-1	-8	x	x	x	x
C[C@H](CO)N1C[C@H](C)[C@H](CN(C)Cc2ccc(F)cc2)Oc2cc(C#Cc3ccccn3)ccc2S1(=O)=O	-71	0	124*	109*	93	-28	9
O=C(c1cccnc1)N1CC(=O)N2[C@@H](CO)[C@H](c3ccc(-c4cccnc4)cc3)[C@@H]2C1	37	-4	x	x	x	x	x
CC(C)NC(=O)N1[C@@H](C#N)[C@H](c2ccc(C#CC3CCCCC3)cc2)[C@@H]1CO	-37	-13	100*	105*	73	3	62*
COc1cc(CN2CC3(CCN(C(=O)Nc4c(C)noc4C)CC3)c3c([nH]c4cc(OC)ccc34)[C@@H]2CO)cc(OC)c1	-30	3	x	x	x	x	x
Cc1ccc(S(=O)(=O)N(C)C[C@H]2Oc3c(NC(=O)Nc4cccc5ccccc45)cccc3C(=O)N([C@H](C)CO)C[C@H]2C)cc1	-40	-3	x	x	x	x	x
C[C@H]1CCCCO[C@@H](CN(C)Cc2ccc(C(F)(F)F)cc2)[C@@H](C)CN([C@@H](C)CO)C(=O)c2cc(NC(=O)CCC(F)(F)F)ccc2O1	-45	0	79	x	x	x	x
Cc1noc(C)c1S(=O)(=O)Nc1ccc2c(c1)CC(=O)N([C@H](C)CO)C[C@H](C)[C@H](CN(C)S(=O)(=O)c1ccc(Cl)cc1)O2	-55	17	12	x	x	x	x
N#C[C@H]1[C@H](c2ccc(C#Cc3ccc(F)cc3)cc2)[C@H](CO)N1C(=O)Cc1ccncc1	-73	-14	u	89	87	-24	u
CC(=O)N1[C@H](CO)[C@H](c2ccc(C#CC3CCCCC3)cc2)[C@H]1CNCC(C)C	-76	0	x	x	x	x	x
C[C@@H]1CN([C@H](C)CO)S(=O)(=O)c2ccc(/C=C/c3ccccc3)cc2O[C@@H]1CN(C)C(=O)Nc1cc(F)ccc1F	-64	1	x	x	x	x	x
N#C[C@H]1[C@@H](c2ccc(C#CC3CCCCC3)cc2)[C@H](CO)N1S(=O)(=O)c1ccccc1	-34	-19	82	x	x	x	x
COc1ccc(S(=O)(=O)N(C)C[C@@H]2Oc3cc(Br)ccc3S(=O)(=O)N([C@H](C)CO)C[C@@H]2C)cc1	-37	7	u	101*	39	15	61*
C[C@@H]1CCCCO[C@@H](CN(C)CC2CCCCC2)[C@@H](C)CN([C@H](C)CO)C(=O)c2cc(NC(=O)CCC(F)(F)F)ccc2O1	8	5	13	x	x	x	x
CC1C=NC(S(=O)(=O)N2CC[C@@H]3[C@@H](CO)N(C)c4ccc(-c5ccc(F)cc5)cc4[C@@H]32)=N1 (stereo not given in full)	-17	-21	64	x	x	x	x
COc1ccc(NC(=O)N(C)C[C@@H]2Oc3ncc(-c4cc5ccccc5o4)cc3C(=O)N([C@H](C)CO)C[C@@H]2C)cc1	-47	1	109*	106*	41	32	34*
COc1cccc(C#Cc2ccc3c(c2)O[C@@H](CN(C)C(C)=O)[C@H](C)CN([C@@H](C)CO)S3(=O)=O)c1	-76	-12	u	107*	30	u	35*
C[C@@H]1CN([C@@H](C)CO)C(=O)c2cc(NC(=O)Nc3cccc4ccccc34)ccc2O[C@@H](C)CCCCO[C@H]1CN(C)C(=O)Nc1cccc2ccccc12	-9	x	8	x	x	x	x
CCCNC(=O)Nc1ccc2c(c1)C(=O)N(C)C[C@@H](OC)[C@H](C)CN(C(C)=O)[C@@H](C)CO2	-32	x	20	x	x	x	x
Cc1cccc(-c2ccc(C3[C@@H]4CN(C(=O)Nc5ccccc5)C[C@H]3N4)cc2)c1 (stereo not given in full)	-15	55	x	x	x	x	x
CCCN(C)C[C@@H]1Oc2cc(C#Cc3cccc(F)c3)ccc2S(=O)(=O)N([C@@H](C)CO)C[C@H]1C	x	-5	116*	110*	10	4	104*
C[C@H](CO)N1C[C@H](C)[C@@H](CN(C)C(=O)C2CCCCC2)Oc2ncc(C#Cc3cccc(F)c3)cc2C1=O	-72	x	117*	104*	64	9	77*
Cc1noc(C)c1S(=O)(=O)Nc1ccc2c(c1)CC(=O)N([C@H](C)CO)C[C@@H](C)[C@@H](CN(C)Cc1ccc(Oc3ccccc3)cc1)O2	2	31	66	x	x	x	x
COc1ccc(S(=O)(=O)Nc2ccc3c(c2)C(=O)N([C@@H](C)CO)C[C@@H](C)[C@@H](CN(C)C(=O)Nc2cccc4ccccc24)OCCCC[C@@H](C)O3)cc1	-29	x	55	x	x	x	x
SMILES	Pf Dd2 growth	C diff growth	T cruzi growth-1	T cruzi growth-2	T cruzi growth-3	NIH3T3 tox	3T3 cytotox 2
O=C(C[C@@H]1CC[C@H]2[C@@H](COC[C@H](O)CN2Cc2cccc(F)c2)O1)NCC1CCCCC1	-1	0	-36	x	x	x	x
C[C@H]1CN([C@@H](C)CO)S(=O)(=O)c2ccc(-c3cccc(C#N)c3)cc2O[C@H]1CN(C)C(=O)Nc1ccccc1F	-69	1	117*	103*	89	37*	64*
CO[C@@H]1CN(C)C(=O)c2cc(NC(=O)C3CC3)ccc2OC[C@@H](C)N(Cc2cccc(F)c2)C[C@@H]1C	-59	x	63	x	x	x	x
CCCN1[C@@H]2c3ccc(/C=C/c4ccccc4)c(=O)n3C[C@@H]2[C@@H](CO)[C@@H]1C(=O)NCC	-9	12	26	x	x	x	x
COc1ccc2c3c([nH]c2c1)[C@@H](CO)N(Cc1ccncc1)CC31CN(Cc2ccc(-c3ccccn3)cc2)C1	u	4	x	x	x	x	x
COc1ccc(S(=O)(=O)N(C)C[C@H]2Oc3c(NC(=O)c4nc5ccccc5s4)cccc3C(=O)N([C@@H](C)CO)C[C@H]2C)cc1	-61	-1	16	x	x	x	x
CS(=O)(=O)N1[C@@H]2c3ccc(-c4ccccc4F)c(=O)n3C[C@@H]2[C@@H](CO)[C@@H]1C(=O)NCC1CC1	12	-1	x	x	x	x	x
Cc1cccc(S(=O)(=O)N[C@H]2CC[C@H](CCNC(=O)CCN3CCCCC3)O[C@H]2CO)c1	-6	-3	53	x	x	x	x
O=C(C[C@H]1CC[C@H]2[C@@H](COC[C@@H](O)CN2S(=O)(=O)c2cccc(Cl)c2)O1)Nc1ccc(-c2ccccc2)cc1	-10	14	109*	107*	108*	11	92*
O=C(C[C@@H]1CC[C@@H]2[C@H](COC[C@@H](O)CN2CC2CC2)O1)NCC1CC1	7	8	7	x	x	x	x
CCC(=O)N(C)C[C@H]1Oc2cc(C#CC3CCCCC3)ccc2S(=O)(=O)N([C@@H](C)CO)C[C@@H]1C	-68	-9	104	x	x	x	x

Source: PubChem (Broad Institute)
